RORg inh: blocks mouse ROR gamma transcriptional activity | AID 2551 | 310,000 tested, 5.4% active | Potency, µM (series often up to 53.6 µM), hits mostly inhibitors | P51450 | Drosophila S2 Gal4-RORgamma UAS-luciferase reporter, 20 h; further: nearly all actives have a fitted effect of over 60% in size
Target sequence (P51450 whole entry, looked up, the tested form may be a part): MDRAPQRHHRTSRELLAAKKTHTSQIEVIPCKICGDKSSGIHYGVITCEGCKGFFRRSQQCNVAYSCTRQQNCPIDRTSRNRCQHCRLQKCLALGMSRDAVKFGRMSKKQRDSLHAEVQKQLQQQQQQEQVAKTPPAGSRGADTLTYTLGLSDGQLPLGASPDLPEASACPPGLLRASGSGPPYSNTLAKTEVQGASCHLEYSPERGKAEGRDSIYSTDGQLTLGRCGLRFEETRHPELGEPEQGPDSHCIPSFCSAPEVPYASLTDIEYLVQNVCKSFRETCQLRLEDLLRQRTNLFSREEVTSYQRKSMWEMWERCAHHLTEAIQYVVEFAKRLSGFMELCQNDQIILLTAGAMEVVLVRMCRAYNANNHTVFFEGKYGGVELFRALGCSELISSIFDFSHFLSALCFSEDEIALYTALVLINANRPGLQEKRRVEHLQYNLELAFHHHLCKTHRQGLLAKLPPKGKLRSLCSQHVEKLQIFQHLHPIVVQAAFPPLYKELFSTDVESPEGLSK
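Schneider cells (Drosophila), stable Gal4 DBD–ROR gamma + UAS-luc; 1 hr cmpd preincubation; Cu2+ induction 700 uM final; 20 hr ambient; luminescence.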
DT40 TDP1 no CPT: qHTS for Inhibitors of human tyrosyl-DNA phosphodiesterase 1 (TDP1): qHTS in cells in absence of CPT; Potency, µM (series often up to 46.2 µM), actives largely listed as inhibitors; DT40 Tdp1-/- hTDP1 cells, no CPT, ATP luminescence, 48 h; 420,000 tested, 15% active; AID 686978, 2013; further: nearly all actives have a fitted effect of over 55% in size
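Luminescent ATP content (CellTiter-Glo) served as the growth readout. Knockout chicken DT40 cells expressing human TDP1 were exposed to compounds without camptothecin for a minimum 48 hr at 37 °C.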
TDP1 cell CPT: DT40-hTDP1 cell growth loss with CPT | chicken DT40 Tdp1-/-;hTDP1 cells + 20 nM CPT, ATP luminescence, 48 h | Potency, µM (titrated, usually from 46.2 µM), actives largely listed as inhibitors | 420,000 tested, 12% active; further: nearly all actives have a fitted effect of over 55% in size
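Chicken DT40 Tdp1-/- cells complemented with human TDP1, 400 cells/well, exposed to compounds plus 20 nM camptothecin for at least 48 h at 37 C; viability read as ATP content by CellTiter-Glo luminescence.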
IL1B secr inh: blocks inflammasome-driven IL-1 beta release. THP-1 LPS/ATP IL-1B secretion, AlphaLISA, 16 h; stronger effect = lower value. activity change, % at 57.5 µM. 360,000 tested, 4.7% active. AID 743279; in the data active means activity change below about -50%; inconclusive means mostly about -30% to -49%
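THP-1 cells pretreated 1 hr with compounds (up to 57.5 uM final), then stimulated with LPS (250 ng/mL final) plus ATP (1.25 mM final); secreted IL-1B measured by AlphaLISA after 16 hr, decreased signal indicating inhibition.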
Gal4-VP16 FLuc: counter-screen for ROR gamma inhibitors: Gal4-VP16 reporter. Drosophila S2 Gal4-VP16 UAS-luciferase, luminescence, 20 h. Potency, µM (highest dose often 53.6 µM), hits mostly inhibitors. 310,000 tested, 3.5% active. AID 2546;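 further: Gal4-VP16 expression switched on by copper sulfate through the metallothionein promoter; nearly all actives have a fitted effect of over 50% in size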
LDHA inh: LDHA (human) enzyme inhibition; P00338; 480,000 tested, 0.15% active; activity change, % (values are at about 110 or 230 µM); purified LDHA, NADH/diaphorase-resazurin fluorescence; stronger effect = lower value; AID 1347041; in the data active means activity change below about -30%; inconclusive means mostly about -25% to -30%
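LDH5 2 nM; NADH 0.06 mM, pyruvate 0.2 mM; 200 mM Tris pH 7.4, EDTA, Tween-20; 5 min RT. Detection: diaphorase 0.133 mg/mL + resazurin 37 µM, fluorescence ex540/em590 at 0 and 20 min; normalized to enzyme-free and DMSO wells.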
Of the large screens only hits and unclear results are named; the others gave an inactive call. Compounds with a hit are over-represented: about 18% of the library has one in this group of screens. Unless noted, the call rests on the fitted dose curve; in most records, active means well fitted curve in the direction sought with a large enough effect; inconclusive means small, poorly fitted or top-dose-only effect, or another doubt; inactive means no such curve, though single readings can be large; an effect the other way counts as inactive or inconclusive.

COc1ccc(-c2c(C(=O)O)c(C(=O)O)c3n2CCC3)cc1	Gal4-VP16 FLuc inconclusive
COc1cc2c(cc1OC)-c1nnc(-c3cccs3)n1C(C)(C)C2	DT40 TDP1 no CPT inconclusive, TDP1 cell CPT inconclusive (no result: RORg inh, Gal4-VP16 FLuc)
Cc1ccc(NC(=O)CCc2ncc(-c3c(F)cccc3F)o2)c(O)c1	none (no result: RORg inh, DT40 TDP1 no CPT, TDP1 cell CPT, IL1B secr inh, Gal4-VP16 FLuc)
N#CCOc1nc(-c2ccco2)c2c(c1C#N)CCC2	none (no result: RORg inh, DT40 TDP1 no CPT, TDP1 cell CPT, IL1B secr inh, Gal4-VP16 FLuc)
BrC(=C\c1ccccc1)/C=N/N1CCN(c2ccccc2)CC1	RORg inh inconclusive, DT40 TDP1 no CPT 7.3µM, TDP1 cell CPT 1.2µM, IL1B secr inh -81, Gal4-VP16 FLuc inconclusive
CCOC(=O)C1=C(C)C(c2cccc(Oc3ccccc3)c2)NC(=S)N1 (stereo not drawn)	RORg inh 7.1µM, DT40 TDP1 no CPT inconclusive, TDP1 cell CPT inconclusive, IL1B secr inh -74, Gal4-VP16 FLuc 18µM
COc1ccc(-c2cn3c(C)c(C(=O)Nc4cccc(C)n4)sc3n2)cc1	RORg inh 7.08µM, DT40 TDP1 no CPT 23.1µM, TDP1 cell CPT inconclusive, Gal4-VP16 FLuc 11.2µM
O=C(Nc1ccccc1)Nc1nnc(-c2ccccc2)o1	DT40 TDP1 no CPT inconclusive, TDP1 cell CPT 29µM, IL1B secr inh -102
Cc1ccc(NC(=O)C(NC2CCCc3ccccc32)c2ccccc2)cc1Cl (stereo not drawn)	DT40 TDP1 no CPT 18.4µM, TDP1 cell CPT 2.91µM, LDHA inh inconclusive
CCCOC(=O)c1ccccc1OC(=O)c1ccc(Cl)cc1Cl	none (no result: RORg inh, DT40 TDP1 no CPT, TDP1 cell CPT, IL1B secr inh, Gal4-VP16 FLuc)
CC(=O)c1ccc(NC(=O)CC2Nc3cccc4cccc(c34)NC2=O)cc1 (stereo not drawn)	DT40 TDP1 no CPT 16µM, TDP1 cell CPT 18µM
COc1ccc(NC(=O)C[C@H]2C(=O)N(Cc3ccccc3)C[C@@H]2Cc2ccccc2)cc1	DT40 TDP1 no CPT inconclusive, TDP1 cell CPT 18.4µM, IL1B secr inh inconclusive (no result: RORg inh, Gal4-VP16 FLuc)
CCOc1ccc(Oc2ccc(NC(=O)Cn3ncc4ccccc4c3=O)cc2)cc1	none (no result: RORg inh, DT40 TDP1 no CPT, TDP1 cell CPT, IL1B secr inh, Gal4-VP16 FLuc)
CCN1C(=O)N/C(=C/c2ccc(C)o2)C1=O	RORg inh inconclusive, DT40 TDP1 no CPT 20.6µM, TDP1 cell CPT 23.1µM, Gal4-VP16 FLuc inconclusive
Cc1[nH]c2ccc(C(=O)Nc3ccc(-c4nccs4)cc3)cc2c1C	none (no result: RORg inh, DT40 TDP1 no CPT, TDP1 cell CPT, IL1B secr inh, Gal4-VP16 FLuc)
CC1Cc2ccccc2N1C(=O)COC(=O)c1ccc(-n2cnnn2)cc1 (stereo not drawn)	none (no result: RORg inh, DT40 TDP1 no CPT, TDP1 cell CPT, IL1B secr inh, Gal4-VP16 FLuc)
O=C(O)C(c1c[nH]c2cc(Cl)ccc12)N1CCN(C/C=C/c2ccccc2)CC1 (stereo not drawn)	none (no result: RORg inh, DT40 TDP1 no CPT, TDP1 cell CPT, IL1B secr inh, Gal4-VP16 FLuc)
Cc1ccc(/C=C/C(=O)N2CCN(c3cccc(C(F)(F)F)c3)CC2)cc1	RORg inh inconclusive
C#CC(CC)(CC)NC(=O)CSc1nc2cc(Cl)ccc2s1	none (no result: RORg inh, DT40 TDP1 no CPT, TDP1 cell CPT, IL1B secr inh, Gal4-VP16 FLuc)
Cc1ccc(S(=O)(=O)N(C)C)cc1NC(=O)COc1ccccc1C(=O)Nc1ccccc1	DT40 TDP1 no CPT 9.2µM, TDP1 cell CPT 13µM (no result: RORg inh, Gal4-VP16 FLuc)
Cc1ccccc1C(OCCN(C(C)C)C(C)C)c1ccccc1 (stereo not drawn)	DT40 TDP1 no CPT inconclusive, TDP1 cell CPT inconclusive, IL1B secr inh -53
CC(C)c1nc2ccc(Br)cn2c1NC1CCCC1	RORg inh 7.08µM, Gal4-VP16 FLuc inconclusive
Cc1cc(CCNC=O)c(C)c2c1sc1ccccc12	IL1B secr inh inconclusive (no result: RORg inh, Gal4-VP16 FLuc)
NC(=O)NC(=O)COC(=O)c1ccc(F)cc1F	none (no result: RORg inh, DT40 TDP1 no CPT, TDP1 cell CPT, IL1B secr inh, Gal4-VP16 FLuc)
O=C(COc1ccccc1C(=O)Nc1ccccc1)NCCCCc1ccccc1	DT40 TDP1 no CPT 17.8µM, TDP1 cell CPT inconclusive (no result: RORg inh, IL1B secr inh, Gal4-VP16 FLuc)
COc1ccc(C(NC(=O)CSc2ccc3c(c2)OCCCO3)c2ccc(OC)cc2)cc1	none (no result: RORg inh, DT40 TDP1 no CPT, TDP1 cell CPT, IL1B secr inh, Gal4-VP16 FLuc)
